# Source: PubChem BioAssay (NCATS)
# Records with an inconclusive call do not appear. A call without a number means that no potency is given here. Unmarked numbers belong to inactive results. Active and inactive are the calls of the source. Calls come from the whole dose curve; as a rule, active = well fitted inhibition curve with a large enough effect; inconclusive = small, poorly fitted or top-dose-only effect; inactive = flat fitted curve, though single readings scatter.
# Experiment: P-glycoprotein substrates identified in KB-8-5-11 adenocarcinoma cell line, qHTS therapeutic library screen (AID 1346987); note: nearly all actives have a fitted effect of over 65% in size
# Details: KB-8-5-11 (P-gp overexpressing) viability, CellTiter-Glo, 72 h; series mostly up to 44.5 µM
# Procedure, shortened: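 Human cervical adenocarcinoma KB-8-5-11 cells, selected in colchicine to over-express P-gp and assayed without it, were exposed for 72 h to titrated compounds. An ATP-based luminescent viability signal gave AC50.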
SMILES,Potency,"activity change, negative = cytotoxicity"
CCC1(C)CC(=O)NC(=O)C1,inactive,
O=C1C[C@@H]2OCC=C3CN4CC[C@]56c7ccccc7N1[C@H]5[C@H]2[C@H]3C[C@H]46,inactive,
CCC(N)Cc1c[nH]c2ccccc12 (configuration not stated),inactive,
C=C1[C@@H]2CC[C@@]3(C)[C@H](c4ccoc4)OC(=O)C[C@]13O[C@H]1CC(=O)C(C)(C)[C@H](C(OC(C)=O)C(=O)OC)[C@]12C (some centres not stated),inactive,
F/C(COc1ccc2c(c1)[nH]c1ccccc12)=C1/CN2CCC1CC2,inactive,
C/C=C(\C)C(=O)OC1CC2C(CC=C3CC(OC4CC(OC)C(OC5CC(OC)C(OC6OC(C)C(OC7OC(CO)C(O)C(O)C7O)C(OC)C6O)C(C)O5)C(C)O4)CCC32C)C2(O)CCC(C(C)=O)C12C (configuration not stated),,9.6% [at 9.29 µM]
C=C[C@H]1[C@H](O[C@@H]2O[C@H](CO)[C@@H](O)[C@H](O)[C@H]2O)OC=C2C(=O)OCC[C@H]21,inactive,
CCCCNCC(O)c1ccc(O)cc1 (configuration not stated),inactive,
COc1ccc2c3c1O[C@H]1C(=O)CC[C@H]4[C@@H](C2)N(C)CC[C@]314,inactive,
CCCCC[C@@H](O)C1C(=O)OC(C)[C@H](O)/C=C/C=C/C=C/C=C/C=C(\C)C(O)C(O)C(O)C[C@H](O)C[C@H](O)C[C@H](O)C[C@H](O)C[C@@H]1O (some centres not stated),inactive,
Clc1ccc(C2(Cn3cncn3)OCCO2)c(Cl)c1,inactive,
COC(=O)[C@@]12C(=O)C(C)C(=O)[C@]1(C)C(C)=C[C@H]1[C@]3(C=O)CC[C@H](OC(C)=O)C(C)(C)[C@H]3CC[C@@]12C (some centres not stated),inactive,
